Molecules are shown by their SMILES. Records with an inconclusive call do not appear. Values without a mark were called inactive. Calls come from the whole dose curve; as a rule, active = well fitted cell-killing curve with a large enough effect; inconclusive = small, poorly fitted or top-dose-only effect, or effect the other way; inactive = flat fitted curve, though single readings scatter.
% is set by controls: 0 for no effect and ±100 for the full control effect.

The test system of this test is CAOV3. The test is described as follows: Primary qHTS to identify gynecologic anti-cancer compounds using libraries of approved drugs and bioactive compounds (AID 1345084). Note: nearly all actives have a fitted effect of over 55% in size. The conditions noted are these: Gynecologic cancer cell panel viability, ATPlite luminescence, 48 h; series mostly up to 57.5 µM; activity change, negative = cytotoxicity: at the top concentration. The text has this:
National Center for Advancing Translational Sciences [NCATS] Assay Overview: Chemotherapeutic drug responses vary from cancer to cancer and from patient to patient. These variations could be caused by a number of factors including patient genomic background, tumor mutations, tumor heterogeneity, and aspects of drug treatment. Chemotherapeutic drug resistance is also a common issue and can lead to ineffective treatment and patient death. Here we have profiled the cell killing effects of thousands of compounds to characterize the responses in three gynecological cancers, identify cancer-selective compounds, and understand the diversity of responses to these compounds from pan-cancer suppressors to single cell line selective compounds. In this assay, we screened a 7,914 compound drug library that included approved drug and bioactive compounds in six ovarian, three cervical, and […] placental cancer cell lines using the ATPlite assay for cell viability. […] The cervical cancer cell lines included HeLa, Ca Ski, and C-33 A. The placental cancer cell lines included JEG-3. HEK 293T cells were used as the control cell line to determine the selectivity index. ATPlite is a luminescence based assay reliant on the conversion of a luciferase substrate to light in the presence of ATP. As a cytotoxic compound will suppress growth and decrease the number of cells, the concentration of ATP will decrease, and less light signal will be detected in the well.
Assay Protocol Summary: 1,000 cells in 4 uL of media were dispensed into white, solid bottom 1536-well plates using a Multidrop Combi (Thermo Scientific). The Assay plates were incubated for 16 hours at 37 C with 5% CO2 in assay plates, followed by the addition of 23 nL of DMSO or drug dissolved in DMSO. Each compound was assayed in five concentrations (0.092, 0.46, 2.3, 11.5, and 57.5 uM), using the automated Wako 1536 Pin Tool workstation and incubated at 37 C with 5% CO2 48 hours. 4 uL of ATPlite, the ATP monitoring reagent, was then added to the each well of the assay plates using the Multidrop Combi reagent dispenser followed by incubation for 15 minutes at room temperature. The resulting luminescence was measured using the ViewLux plate reader.
Background: Quantitative high-throughput screening tests each substance at several concentrations.
For the molecule `CCCCCCCC(=O)OCC(COC(=O)CCCCCCC)OC(=O)CCCCCCC`, the “activity change, negative = cytotoxicity” value is 1.69%. With `CCCCCCCCCCC(CO)CCCCCCCC` (stereo not given), the “activity change, negative = cytotoxicity” value was 5.39%. Under `O=C(NCN1CCOCC1)c1cnccn1` stands -14.2%; under `Cc1cc(OI)c(C(C)C)cc1-c1cc(C(C)C)c(OI)cc1C`, 12.3%; under `CCS(=O)(=O)CCn1c([N+](=O)[O-])cnc1C`, 12.8%. As for `Cc1c(NC(C)C)c(=O)n(-c2ccccc2)n1C`, the “activity change, negative = cytotoxicity” value is 13.3%.

On to `CN1C(=O)CC(c2ccccc2)C1=O` (stereo not given), for which the “activity change, negative = cytotoxicity” value was 0.625%. Under `C[C@@H]1O[C@@H](OC[C@H]2O[C@@H](Oc3c(-c4ccc(O)c(O)c4)oc4cc(O)cc(O)c4c3=O)[C@H](O)[C@@H](O)[C@@H]2O)[C@H](O)[C@H](O)[C@H]1O` stands 16.4%; under `O=C(CCBr)N1CCN(C(=O)CCBr)CC1`, -32.3%. `CCOC(=O)c1cccnc1`: the “activity change, negative = cytotoxicity” value was 4.64%. Under `Cc1onc(-c2ccccc2)c1-c1ccc(S(N)(=O)=O)cc1` stands -27.6%; under `Cc1ccc2c(c1)c1c3n2CCNC3CCC1` (stereo not given), 16.2%; under `CCN[C@H]1CN(CCCOC)S(=O)(=O)c2sc(S(N)(=O)=O)cc21`, -0.112%. Under `C[C@@H](N)C(=O)O` stands 0%. The result for `Cc1c(NC(=O)c2cccnc2)c(=O)n(-c2ccccc2)n1C` reads 24.5%. In the case of `C=CCSCC1Nc2cc(Cl)c(S(N)(=O)=O)cc2S(=O)(=O)N1` (stereo not given), the “activity change, negative = cytotoxicity” value was 13.7%. Under `CCOC(=O)OC(C)OC(=O)[C@@H]1N2C(=O)[C@@H](NC(=O)[C@H](N)c3ccccc3)[C@H]2SC1(C)C` (stereo not given in full) stands -9.16%; under `NC(=O)N[C@@H](CCC(=O)O)C(=O)O`, -7.94%; under `COc1ccc2cc(CCC(C)=O)ccc2c1`, -1.83%. Under `Cc1ccsc1/C=C/C1=NCCCN1C` stands 13.2%. With `CC(C)=CCC[C@@](C)(O)[C@H]1CC=C(C)CC1`, the “activity change, negative = cytotoxicity” value was 17.8%.

For `O=C1c2cccc(O)c2C(=O)c2c(O)cccc21`, the “activity change, negative = cytotoxicity” value was 7.68%. The result for `CC(O)CCCCn1c(=O)c2c(ncn2C)n(C)c1=O` (stereo not given) reads 2.56%.

As for `Nc1ncnc2c1ncn2[C@@H]1O[C@H](COP(=O)(O)O)[C@@H](O)[C@H]1O`, the “activity change, negative = cytotoxicity” value was -2.91%. Regarding `Cc1cc(NC(=O)C2=C(O)c3ccccc3S(=O)(=O)N2C)no1`, the “activity change, negative = cytotoxicity” value was 1.91%. For `CCOc1ccccc1O[C@H](c1ccccc1)[C@H]1CNCCO1`, the “activity change, negative = cytotoxicity” value was 21.9%. Under `Cc1cc(C)c(NC(=O)CN(CC(=O)O)CC(=O)O)c(C)c1Br` stands 14.7%; under `Cc1[nH]c(C)c(Cl)c(=O)c1Cl`, 13.5% [at 25.3 µM]. Under `NS(=O)(=O)c1cc2c(cc1C(F)(F)F)NCNS2(=O)=O` stands -1.45%; under `COC(=O)c1cccnc1`, 4.67%; under `CC[N+](CC)(CC(=O)Nc1c(C)cccc1C)Cc1ccccc1`, 16.5%. On to `O=C1c2ccccc2S(=O)(=O)N1CCCCN1CCN(c2ncccn2)CC1`, for which the “activity change, negative = cytotoxicity” value is 4.47%.

Consider `OC(CCN1CCCC1)(c1ccccc1)C1CCCCC1` (stereo not given), for which the “activity change, negative = cytotoxicity” value was -3.38%. `CC(CSC(=O)c1ccccc1)C(=O)N1C[C@@H](Sc2ccccc2)C[C@H]1C(=O)O` (stereo not given in full): the “activity change, negative = cytotoxicity” value was 13% [at 25.3 µM].

Turning to `CC1(C)S[C@@H]2[C@H](NC(=O)C(C(=O)O)c3ccccc3)C(=O)N2[C@H]1C(=O)O` (stereo not given in full), the “activity change, negative = cytotoxicity” value is 4.01%. Under `CCCNC(C)C(=O)Nc1c(C)csc1C(=O)OC` (stereo not given) stands 23.2%.

Regarding `FC(F)(F)C(Cl)Br` (stereo not given), the “activity change, negative = cytotoxicity” value was 4.2%. Under `COc1ccc(C(=O)NCc2ccc(OCCN(C)C)cc2)cc1OC` stands 22%.

Take `O=c1[nH]c(=O)c2ccccc2o1`: the “activity change, negative = cytotoxicity” value is 1.32%. Under `CC(=O)N[C@@H](CC(C)C)C(=O)O` stands -6.68%.

For the origin of these results see PubChem BioAssay (NCATS).
